These results are taken from PubChem BioAssay (EPA / NIEHS).

By AC50 is commonly meant the midpoint of the concentration-response curve, whichever way the signal moves.

Activity calls are given as the source filed them. Rule for the calls: active = hit-call score of the fitted dose curve at least 0.9, where 1 is the maximum; inactive = score below 0.9.

Read-out in assay [1]: TIMP metallopeptidase inhibitor 1 (TIMP1), TIMP1 (gene 7076)
In words: BSK_hDFCGF_TIMP1: BioMAP Diversity Plus: hDFCGF Assay for TIMP metallopeptidase inhibitor 1 (TIMP1) Biomarker Activity (AID 2283062). Conditions: primary human foreskin fibroblasts; actives raise or lower the signal. The gist of the method: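 Primary human foreskin fibroblasts in the hDFCGF system were dosed with compound for 24 h, then TIMP-1 was measured by ELISA. Activity was fitted bidirectionally relative to DMSO control; parallel SRB staining assessed cytotoxicity.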

Read-out in assay [2]: Monokine induced gamma interferon (MIG), CXCL9 (gene 4283)
In words: BSK_hDFCGF_MIG: BioMAP Diversity Plus: hDFCGF Assay for Monokine induced gamma interferon (MIG) Biomarker Activity (AID 2283063). Conditions: primary human foreskin fibroblasts; actives raise or lower the signal. The method, boiled down:
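ELISA read-out of MIG from primary human dermal fibroblasts 24 h post-dosing. Gain or loss of signal fitted bidirectionally, DMSO as baseline.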

Read-out in assay [3]: Matrix Metallopeptidase 1 (MMP1), MMP1 (gene 4312)
In words: BSK_hDFCGF_MMP1: BioMAP Diversity Plus: hDFCGF Assay for Matrix Metallopeptidase 1 (MMP1) Biomarker Activity (AID 2283064). Conditions: primary human foreskin fibroblasts; actives raise or lower the signal. The gist of the method: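 hDFCGF primary fibroblasts (human foreskin); chemical added; 24 h; MMP1 by ELISA; bidirectional fit vs DMSO.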

Read-out in assay [4]: Vascular cell adhesion molecule 1 (VCAM1), VCAM1 (gene 7412)
In words: BSK_hDFCGF_VCAM1: BioMAP Diversity Plus: hDFCGF Assay for Vascular cell adhesion molecule 1 (VCAM1) Biomarker Activity (AID 2283065). Conditions: primary human foreskin fibroblasts; actives raise or lower the signal. The gist of the method: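 Primary human foreskin fibroblasts (hDFCGF system) were dosed with chemical and VCAM-1 was measured by ELISA 24 h later. Bidirectional curve fitting used DMSO as negative control and activity baseline.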

Read-out in assay [5]: Plasminogen activator inhibitor-1 (PAI1), SERPINE1 (gene 5054)
In words: BSK_hDFCGF_PAI1: BioMAP Diversity Plus: hDFCGF Assay for Plasminogen activator inhibitor-1 (PAI1) Biomarker Activity (AID 2283066). Conditions: primary human foreskin fibroblasts; actives raise or lower the signal. The method, boiled down:
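Primary dermal fibroblasts (human foreskin), hDFCGF system; compound 24 h; PAI-1 by ELISA; bidirectional fit vs DMSO control.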

Read-out in assay [6]: Intercellular Adhesion Molecule 1 (ICAM1), ICAM1 (gene 3383)
In words: BSK_KF3CT_ICAM1: BioMAP Diversity Plus: KF3CT Assay for Intercellular Adhesion Molecule 1 (ICAM1) Biomarker Activity (AID 2283067). As to conditions: primary human keratinocytes with fibroblasts; actives raise or lower the signal. The method, boiled down: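 Human keratinocyte plus foreskin fibroblast primary co-culture was exposed to chemical for 24 h. ICAM-1 was then quantified by ELISA, and the data were fit bidirectionally against DMSO as the negative control and baseline.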

Read-out in assay [7]: Interferon-gamma inducible Protein 10 (IP10), CXCL10 (gene 3627)
In words: BSK_KF3CT_IP10: BioMAP Diversity Plus: KF3CT Assay for Interferon-gamma inducible Protein 10 (IP10) Biomarker Activity (AID 2283068). As to conditions: primary human keratinocytes with fibroblasts; actives raise or lower the signal. The method, boiled down: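 Human keratinocyte plus foreskin fibroblast primary co-culture exposed to test chemical for 24 h; IP-10 measured by ELISA. Concentration-response fitted bidirectionally against DMSO control as baseline.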

Assay [8] in a line: BSK_KF3CT_SRB: Viability Assessment in the BioMAP Diversity Plus: KF3CT Assay (AID 2283069).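 Note: total protein by sulforhodamine B staining as a cytotoxicity measure; read 24 h after compound addition; fitted for both signal gain and loss against DMSO baseline.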 As to conditions: primary human keratinocytes with fibroblasts. The gist of the method: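 Keratinocytes co-cultured with foreskin fibroblasts (human primary); chemical added, 24 h; fix 10% TCA, stain 0.1% SRB, A560. Bidirectional fit vs DMSO.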
Read-out in assay [9]: Interleukin-1 alpha (IL1a), IL1A (gene 3552)
In words: BSK_KF3CT_IL1a: BioMAP Diversity Plus: KF3CT Assay for Interleukin-1 alpha (IL1a) Biomarker Activity (AID 2283070). Conditions: primary human keratinocytes with fibroblasts; actives raise or lower the signal. The gist of the method: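 Chemicals were dosed onto co-cultured human keratinocytes and foreskin fibroblasts, IL-1a was quantified by ELISA at 24 h, and activity was fitted in both directions relative to DMSO controls.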

Read-out in assay [10]: TIMP metallopeptidase inhibitor 2 (TIMP2), TIMP2 (gene 7077)
In words: BSK_KF3CT_TIMP2: BioMAP Diversity Plus: KF3CT Assay for TIMP metallopeptidase inhibitor 2 (TIMP2) Biomarker Activity (AID 2283071). Conditions: primary human keratinocytes with fibroblasts; actives raise or lower the signal. The method, boiled down:
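Cells: human keratinocytes co-cultured with foreskin fibroblasts. Treat with chemical, 24 h. Measure TIMP-2 by ELISA; fit curves bidirectionally vs DMSO baseline.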

Read-out in assay [11]: Transforming growth factor beta 1 (TGFb1), TGFB1 (gene 7040)
In words: BSK_KF3CT_TGFb1: BioMAP Diversity Plus: KF3CT Assay for Transforming growth factor beta 1 (TGFb1) Biomarker Activity (AID 2283072). Conditions: primary human keratinocytes with fibroblasts; actives raise or lower the signal. The method, boiled down: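 Primary human skin cells (keratinocytes, foreskin fibroblasts) were co-cultured, exposed to test chemical and sampled at 24 h. TGF-b1 levels were measured by ELISA and fitted bidirectionally relative to DMSO.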

Read-out in assay [12]: C-C motif chemokine 2 (Homo sapiens) (UniProt P13500)
In words: BSK_KF3CT_MCP1: BioMAP Diversity Plus: KF3CT Assay for Monocyte Chemoattractant Protein 1 (MCP1/CCL2) Biomarker Activity (AID 2283073). As to conditions: primary human keratinocytes with fibroblasts; actives raise or lower the signal. The method, boiled down: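 Human keratinocyte plus foreskin fibroblast primary co-culture exposed to chemical for 24 h. MCP-1 levels measured by ELISA. Bidirectional curve fitting relative to DMSO negative control as baseline.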

Read-out in assay [13]: Matrix Metallopeptidase 9 (MMP9), MMP9 (gene 4318)
In words: BSK_KF3CT_MMP9: BioMAP Diversity Plus: KF3CT Assay for Matrix Metallopeptidase 9 (MMP9) Biomarker Activity (AID 2283074).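 For AC50: MMP9 protein level quantified by ELISA in the co-culture.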 Conditions: primary human keratinocytes with fibroblasts; actives raise or lower the signal. The method, boiled down: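 Human keratinocyte/foreskin fibroblast co-culture; compound added; 24 h; MMP-9 by ELISA; bidirectional fit vs DMSO baseline.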

Read-out in assay [14]: urokinase plasminogen activator (uPA), PLAU (gene 5328)
In words: BSK_KF3CT_uPA: BioMAP Diversity Plus: KF3CT Assay for urokinase plasminogen activator (uPA) Biomarker Activity (AID 2283075). As to conditions: primary human keratinocytes with fibroblasts; actives raise or lower the signal. The method, boiled down: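 ELISA readout of uPA, analyzed for signal gain or loss relative to DMSO, from a human primary keratinocyte–foreskin fibroblast co-culture measured 24 h after chemical treatment.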

Read-out in another assay: CD40, CD40 (gene 958)
In words: BSK_LPS_CD40: BioMAP Diversity Plus: LPS Assay for CD40 Biomarker Activity (AID 2283076). As to conditions: primary human HUVEC with PBMC; actives raise or lower the signal. The gist of the method:
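Primary human umbilical vein endothelial cells co-cultured with peripheral blood mononuclear cells, LPS-stimulated, were dosed with chemical and read 24 h later. CD40 levels were measured by ELISA and fitted bidirectionally against DMSO as negative control and baseline.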

Read-out in assay [15]: E-selectin (Homo sapiens) (UniProt P16581)
In words: BSK_LPS_Eselectin: BioMAP Diversity Plus: LPS Assay for Eselectin Biomarker Activity (AID 2283077). As to conditions: primary human HUVEC with PBMC; actives raise or lower the signal. The method, boiled down:
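Human umbilical vein endothelial cells co-cultured with peripheral blood mononuclear cells under LPS stimulation; E-selectin measured by ELISA 24 h after chemical dosing. Activity fitted bidirectionally against DMSO as negative control and baseline.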

Read-out in assay [16]: Interleukin-8 (IL8), CXCL8 (gene 3576)
In words: BSK_LPS_IL8: BioMAP Diversity Plus: LPS Assay for Interleukin-8 (IL8) Biomarker Activity (AID 2283078). Conditions: primary human HUVEC with PBMC; actives raise or lower the signal. The gist of the method: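 Human umbilical vein endothelial cells co-cultured with PBMC were stimulated with LPS; IL-8 levels were measured by ELISA 24 h after chemical dosing. Activity was fitted bidirectionally against DMSO as negative control and baseline.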

A short description of assay [17]: BSK_LPS_SRB: Viability Assessment in the BioMAP Diversity Plus: LPS Assay (AID 2283079).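 Note: total protein by sulforhodamine B absorbance as a cytotoxicity measure; measured one day after compound addition; fitted in both directions against DMSO so loss or gain of signal counts.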 As to conditions: primary human HUVEC with PBMC. The gist of the method:
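Human umbilical vein endothelial cells co-cultured with PBMC (LPS system) were dosed for 24 h. Total protein was stained with 0.1% sulforhodamine B after 10% TCA fixation, read at 560 nm, and fitted bidirectionally against DMSO baseline.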

Read-out in assay [18]: Interleukin-1 alpha (IL1a), IL1A (gene 3552)
In words: BSK_LPS_IL1a: BioMAP Diversity Plus: LPS Assay for Interleukin-1 alpha (IL1a) Biomarker Activity (AID 2283080). As to conditions: primary human HUVEC with PBMC; actives raise or lower the signal. The method, boiled down:
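Human umbilical vein endothelial cells co-cultured with peripheral blood mononuclear cells were LPS-stimulated and exposed to test chemicals for 24 h. IL-1 alpha was quantified by ELISA, with bidirectional curve fitting against DMSO as the negative control and baseline.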

Read-out in assay [19]: Monocyte Chemoattractant Protein-1 (MCP1), CCL2 (gene 6347)
In words: BSK_LPS_MCP1: BioMAP Diversity Plus: LPS Assay for Monocyte Chemoattractant Protein-1 (MCP1) Biomarker Activity (AID 2283081).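 For AC50: co-culture stimulated with LPS; secreted MCP-1 protein quantified by ELISA in culture supernatant.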 As to conditions: primary human HUVEC with PBMC; actives raise or lower the signal. The gist of the method:
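HUVEC plus PBMC co-culture (human primary cells, LPS system) exposed to test chemical for 24 h; MCP-1 measured by ELISA. Bidirectional curve fitting against DMSO baseline; parallel SRB total-protein staining flags overt cytotoxicity.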

Chain of E-selectin (Homo sapiens) (P16581 whole entry, looked up): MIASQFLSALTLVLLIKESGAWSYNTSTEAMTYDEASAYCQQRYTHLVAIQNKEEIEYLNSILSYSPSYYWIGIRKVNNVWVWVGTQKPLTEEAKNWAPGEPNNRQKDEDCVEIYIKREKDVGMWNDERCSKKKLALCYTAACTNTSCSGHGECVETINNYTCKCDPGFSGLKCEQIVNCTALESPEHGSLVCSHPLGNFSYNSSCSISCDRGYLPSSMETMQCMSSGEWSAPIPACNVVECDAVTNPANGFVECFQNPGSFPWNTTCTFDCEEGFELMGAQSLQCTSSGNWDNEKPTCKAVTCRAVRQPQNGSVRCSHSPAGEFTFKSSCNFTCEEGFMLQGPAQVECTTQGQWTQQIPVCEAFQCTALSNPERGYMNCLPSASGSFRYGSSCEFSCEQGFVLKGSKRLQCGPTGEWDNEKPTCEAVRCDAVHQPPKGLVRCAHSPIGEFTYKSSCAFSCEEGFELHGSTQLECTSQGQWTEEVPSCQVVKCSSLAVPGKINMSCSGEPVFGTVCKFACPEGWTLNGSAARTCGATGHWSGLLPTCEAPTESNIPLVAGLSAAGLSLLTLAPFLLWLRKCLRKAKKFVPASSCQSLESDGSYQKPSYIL

For `CCCC(=O)OCC`, the result in assay [1], in [2], in [3], in [4], in [5] and in assay [6] was inactive. For the same compound, the outcome in assay [7], in [8], in assay [9], in assay [10], in [11] and in assay [12] was inactive. For the same compound, the outcome is “inactive” in assay [13]; “inactive” in assay [14]; “inactive” in the assay with CD40, CD40 (gene 958); “inactive” in [15]; “inactive” in assay [16]; “inactive” in assay [17]. The outcome in assay [18] and in [19] was inactive.
For the compound `CC[C@H]1CC[C@H](NCc2cc3c(cc2OC)[C@H]2C[C@H]2C(=O)N3C)[C@H](c2ccccc2)N1`, the result in [1], in [2], in assay [3], in assay [4], in assay [5] and in assay [6] was inactive. Besides, the result in [7], in assay [8], in assay [9], in assay [10], in [11] and in [12] was inactive. Besides, the outcome is “inactive” in [13]; “inactive” in assay [14]; “inactive” in the assay with CD40, CD40 (gene 958); “inactive” in assay [15]; “inactive” in [16]; “inactive” in assay [17]. For the same compound, the outcome in assay [18] and in assay [19] was inactive.
With `CCCCCCCCCCCCCCCO`, the outcome in assay [1], in assay [2], in [3], in assay [4], in assay [5] and in assay [6] was inactive. The result in [7], in [8], in [9], in [10], in assay [11] and in [12] was inactive. In addition, the outcome in assay [13], in assay [14], in assay [15] and in assay [19] was inactive. The AC50 was 33.6 µM (active) in the assay with CD40, CD40 (gene 958); 31.1 µM (active) in [16]; 31.7 µM (active) in assay [17]; 31.9 µM (active) in [18].
On to `C=CC(=C)CCC=C(C)C`, for which the result in assay [1], in [2], in assay [3], in assay [4], in assay [5] and in [6] was inactive. Further, the result in assay [7], in assay [8], in assay [9], in [10], in assay [11] and in assay [12] was inactive. Besides, the outcome in assay [13] is “inactive”; in assay [14] it was “inactive”; with CD40, CD40 (gene 958), “inactive”; in [15], “inactive”; in assay [16] it was “inactive”; in assay [17] it was “inactive”. Also, the outcome in [18] and in assay [19] was inactive.
Turning to `COC(=O)c1c(Cl)c(Cl)c(C(=O)OC)c(Cl)c1Cl`, the outcome in assay [1], in assay [2], in assay [3], in assay [4], in assay [5] and in [6] was inactive. In addition, the result in assay [7], in [8], in assay [9], in assay [10], in assay [11] and in assay [12] was inactive. Also, the outcome in assay [13], in [14], in assay [15], in [16], in [17] and in assay [18] was inactive. Besides, in [19], the result was inactive. In addition, in the assay with CD40, CD40 (gene 958), the AC50 is 11.4 µM (active).
Turning to `CNS(=O)(=O)c1cc(C(=O)N2CCC(CCN3C4CCC3CC(n3c(C)nc5ccccc53)C4)(c3cccc(F)c3)CC2)c(Cl)cc1F` (stereo not given), the result in assay [1], in assay [2], in assay [3], in [4], in [6] and in assay [7] was inactive. Also, the result in [8], in [9], in assay [10], in assay [12], in assay [14] and in assay [15] was inactive. For the same compound, the AC50 was 20 µM (active) in [5]; 32.4 µM (active) in [11]; 20 µM (active) in assay [13]; 20 µM (active) with CD40, CD40 (gene 958); 20 µM (active) in assay [16]; 17.4 µM (active) in assay [17]. For the same compound, the half-maximal activity concentration (AC50) in [18] was 23.5 µM (active); in [19] it was 24.2 µM (active).
